# NTR1 agonist: activates human neurotensin receptor 1; P30989; AID 493036; hit rate 0.17% among 330,000; NTR1-U2OS beta-arrestin-GFP spot imaging, agonist mode; activation, % at 20 µM;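 active means activation at or above 40% of the spot to cytoplasm intensity ratio, with at least 20 cells analyzed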;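 further: 0% = DMSO without peptide and 100% = 100 nM NTR1 peptide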
# APOBEC3G inh: inhibitors of human APOBEC3G DNA deaminase; hit rate 0.28% among 330,000; inhibition, % at 20 µM; recombinant A3G, ssDNA deamination FAM/TAMRA fluorescence; AID 493012;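 active means inhibition of at least 40% at 20 µM, with no more than 30% in the related APOBEC3A deaminase screen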;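 further: plate controls were DMSO wells with A3G for no effect and wells lacking A3G enzyme for full effect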
# A3A deaminase: blocks human APOBEC3A ssDNA deamination. P31941. recombinant A3A, FAM/TAMRA ssDNA deamination fluorescence. inhibition, % at 20 µM. hit rate 0.41% among 330,000. AID 493011;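 active means at least 40% inhibition at 20 µM here, with at most 30% in a related deaminase screen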;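 further: plate controls were A3A with DMSO for no effect and wells lacking A3A enzyme for full effect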
# Target sequence (P31941 whole entry, looked up): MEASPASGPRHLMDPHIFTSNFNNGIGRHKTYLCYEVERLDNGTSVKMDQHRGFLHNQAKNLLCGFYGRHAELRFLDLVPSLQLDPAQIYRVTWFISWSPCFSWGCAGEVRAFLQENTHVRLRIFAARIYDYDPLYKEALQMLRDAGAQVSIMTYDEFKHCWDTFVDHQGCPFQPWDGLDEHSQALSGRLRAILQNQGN
# AHR activator: human AHR activation | AHR-responsive luciferase reporter cells, luminescence | activation, % at 5 µM | hit rate 2.5% among 320,000; in the data active means activation above about 47%;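 further: 0% = vehicle wells and 100% = reference agonist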
# Active calls of the source: *; . = no result given. A selection: hits, their analogues and other compounds. The true share with any hit is near 3.2%.
SMILES,NTR1 agonist,APOBEC3G inh,A3A deaminase,AHR activator
COc1ccc(NC(=O)CN(C)C(=O)C2CCCO2)cc1 (stereo not drawn),6.3,-4.9,-1.5,-1.1
COc1ccc(/C=C/c2c(-c3ccc(OC)cc3)sc3ccc(N4CCOCC4)cc23)cc1,2.8,-5.2,-3.5,24.8
N#CC(C#N)=C1C=CC=CN1/C(=C\c1ccco1)C(=O)c1ccccc1,.,.,.,18.7
Oc1ccccc1-c1cc(-c2ccco2)[nH]n1,1.4,-2.2,-0.1,16.1
Cc1ccccc1Nc1nc(Nc2ccccc2C)nc(SC2=NCCS2)n1,1.2,-10.2,0.0,5.1
Cc1ccc(-n2c(C)cc(/C=N/NC(=O)CC3(C)OCCO3)c2C)c(C)c1,-1.9,3.8,2.5,11.3
O=C(Cc1ccccc1)N/N=C/c1ccc2c(c1)OCO2,0.3,0.1,3.8,22.2
Cc1cc(C(=O)COC(=O)C2=NNC(=O)CC2)c(C)n1CCc1ccccc1,-0.1,2.6,-2.0,69.0*
C=C(C)CN(CC)C(=O)CSc1nc2ncc(Cl)cc2[nH]1,-0.2,1.3,3.6,68.8*
Cc1cc2oc(=O)cc(CN3CCc4ccccc43)c2cc1Cl,3.8,0.0,3.9,50.2*
C=CCN(c1ccccc1)S(=O)(=O)c1cccc(C(=O)NCC2CCCO2)c1 (stereo not drawn),0.9,-7.5,-0.7,0.4
O=c1c2ccccc2ncn1Cc1ccc(Cl)cc1,-0.5,-11.1,3.1,2.8
CN(Cc1nc2ccccc2c(=O)[nH]1)C(=O)C1CC(=O)N(c2cccc3ccccc23)C1 (stereo not drawn),8.0,-0.6,1.0,3.6
CCCCn1c(O)c(N=Nc2ccccc2O)c2ccccc21,-0.1,-2.8,-3.1,59.7*
Cc1cc(/C=C(\C#N)C(=O)NCc2ccco2)c(C)n1-c1cccnc1,2.5,-0.4,0.9,69.9*
COc1cc(NC(=O)c2cccs2)c(OC)cc1NC(=O)c1cccs1,1.3,-2.2,2.4,57.0*
C#CCn1c(O)c(N=NC(=O)C(O)c2ccccc2)c2ccccc21 (stereo not drawn),0.8,-2.7,-0.6,66.8*
O=C(O)C(=O)/C(=C\c1ccsc1)c1ccc2ccccc2n1,-0.3,-13.8,-7.1,77.2*
COc1cccc(/C=N/Nc2nc3ccccc3[nH]2)c1O,4.0,6.1,7.8,60.5*
Cc1cccc(C)c1NC(=O)/C(C#N)=C/c1ccsc1,-0.1,-7.0,-0.7,0.6
COc1ccc(COC(=O)Oc2ccc(CNC(C)=O)cc2OC)c([N+](=O)[O-])c1,2.5,7.4,2.6,10.5
CC(C)Cc1nc(SCC(=O)N2CCCC2)c2c(=O)n(C)c(=O)n(C)c2n1,-0.3,-8.9,-3.4,-2.4
COc1ccc(Cl)cc1NC(=O)C/C(C)=N/NC(=O)CCc1ccccc1,0.3,-9.0,-4.3,15.8
CCOc1cc(C(=O)OC(C(=O)NC(=O)NC)c2ccccc2)ccc1OCC(=O)N1CCOCC1 (stereo not drawn),1.4,-8.6,10.6,1.6
O=C1CCCCN1CCCC(=O)N1CCCC(Nc2ccc(F)c(F)c2)C1 (stereo not drawn),1.9,-4.4,-8.3,0.6
SMILES,NTR1 agonist,APOBEC3G inh,A3A deaminase,AHR activator
COc1ccc2[nH]c(=O)c3c(c2c1)OC(C)(C)C=C3,-1.8,-0.6,0.7,17.6
COc1ccc(/C=C(\C#N)C(=O)Nc2cccc3ncccc23)cc1OC,1.6,-0.5,0.0,5.1
Nc1nc(-c2ccco2)nn1C(=O)c1ccc(Cl)cc1,1.3,2.7,-1.9,1.9
O=C(N=Nc1c(O)[nH]c2ccccc12)c1cc(-c2cccs2)[nH]n1,2.3,-0.2,0.8,83.8*
Cc1cccc(Nc2nc(-c3ccccc3)c(C(=O)Nc3cccnc3)s2)c1,4.8,-4.5,0.0,50.8*
c1ccc(OCc2nnc3n2N=C(c2ccccc2)CS3)cc1,2.1,38.4,4.1,11.7
COc1ccccc1NC(=O)NC(=O)N(C(C)C)S(C)(=O)=O,2.5,0.7,5.6,59.9*
CCc1ccc2[nH]c3nc(C)cc(C)c3c(=O)c2c1,-0.3,-3.0,2.1,47.5*
CN(C)c1nc(-c2ccccn2)nnc1-c1ccccc1,0.7,2.6,0.6,84.8*
COc1ccccc1NC(=O)Nc1nnc(C(C)C)s1,0.7,0.7,6.0,60.1*
CCn1cc(C2=NC(C(C)C)CO2)c2ccccc21 (stereo not drawn),-3.1,-2.6,-4.9,53.1*
COc1ccc2c(C)cc(=O)[nH]c2c1,1.2,-7.8,-5.7,-1.5
CCC1=[N+](CC(=O)c2ccc(C)cc2)CCn2cccc21,-1.8,-12.1,-0.9,23.0
Cc1ccc(/C=N/NC(=O)c2cccs2)o1,-2.0,-4.5,0.1,77.8*
O=C(CSc1nnc(C2CC2)n1-c1ccccc1)N1CCCC1,-2.3,-6.7,5.1,-0.5
O=C(Nc1cccnc1)c1ccc2ccccc2c1O,-1.2,-0.3,-3.9,47.7*

# Assay outcomes from PubChem.
